Measurements as given in the supplement of paper PMC10646978.
± gives the standard deviation.

Experiments:
Settings in all cases: modulator concentration 10 µM
[1] = tested on: RAW-Dual (murine macrophage reporter line); test: NF-kB reporter (SEAP) activity fold change vs agonist alone; higher = enhanced NF-kB activity
In short: (§1)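 Compound reached 10 μM final in each well by pin transfer, onto RAW-Dual murine macrophage reporter cells seeded at 50 000 per well in 384-well plates. After 1 hour at 37 °C, the cells were stimulated overnight with a PRR agonist. SEAP in the supernatant was read with QUANTI-Blue at 620 nm absorbance for NF-κB, and Lucia luciferase was read with QUANTI-Luc luminescence for IRF. Each signal was turned into fold change against the mean agonist-only control on the same plate, and two replicate plates were averaged with propagated errors.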

[2] = tested on: RAW-Dual (murine macrophage reporter line); test: IRF reporter (Lucia luciferase) activity fold change vs agonist alone; higher = enhanced IRF activity
In short: as §1

[3] = tested on: RAW-Dual (murine macrophage reporter line); test: viability score (confluency relative to resting cells, overnight) (fraction); higher = more viable, active = viable (0.7 or more)
In short: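 Overnight exposure to 10 μM final compound was carried out on RAW-Dual macrophages in 384-well plates. IncuCyte software generated two confluency masks over all wells imaged with IncuCyte. The viability score gives confluency in relation to resting cells. A compound met the cutoff if each mask exceeded 70% of resting cells.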

[4] = agonist: CpG ODN 1826 0.5 ug/mL

SMILES	NF-kB reporter [1, 4]	NF-kB reporter ([1]; agonist: LPS 0.1 ug/mL)	NF-kB reporter ([1]; agonist: MPLA […])	IRF reporter ([2]; agonist: 3'3'-cGAMP 10 ug/mL)	IRF reporter ([2]; agonist: LPS 0.1 ug/mL)	IRF reporter ([2]; agonist: MPLA […])	viability score [3]
COCCOCC1CCN(C(=O)c2cc(-c3cccc(OC)c3)n[nH]2)CC1	1.09 ± 0.076	0.967 ± 0.092	0.992 ± 0.051	0.957 ± 0.039	1.04 ± 0.059	0.985 ± 0.2	0.995 (active)
COc1ccc(CNC2CCCc3ccccc32)c(OC)c1 (centres undefined)	0.48 ± 0.13	0.812 ± 0.088	0.775 ± 0.12	0.615 ± 0.027	1.23 ± 0.13	1.61 ± 0.17	0.94 (active)
CCCc1nc2ccccc2n1C(=O)C=CC(=O)O	0.789 ± 0.061	0.833 ± 0.06	1.13 ± 0.17	0.981 ± 0.046	1.46 ± 0.12	1.59 ± 0.16	1 (active)
CN(C)CC/C=C1/c2ccccc2COc2ccc(CC(=O)O)cc21.Cl	1.35 ± 0.26	1.22 ± 0.36	1.66 ± 0.75	0.953 ± 0.039	1.42 ± 0.17	1.2 ± 0.094	0.992 (active)
Clc1cccc(OCCCOc2cccc3cccnc23)c1	0.586 ± 0.046	1.13 ± 0.091	1.53 ± 0.17	0.948 ± 0.11	1.18 ± 0.083	2.83 ± 0.56	0.818 (active)
O=C(NCC#CCN1CCc2ccccc2C1)c1cccc(Br)c1	0.87 ± 0.043	1.12 ± 0.095	0.94 ± 0.057	1.01 ± 0.057	1.14 ± 0.069	1.26 ± 0.12	1.01 (active)
COc1c(C)c2c(c(O)c1C/C=C(\C)CCC(=O)O)C(=O)OC2	0.602 ± 0.047	0.146 ± 0.007	0.352 ± 0.032	0.453 ± 0.03	1.13 ± 0.066	1.31 ± 0.11	0.587 (inactive)
CSCCC(NC(=O)C(=Cc1ccccc1)NC(=O)c1ccco1)C(=O)O (centres undefined)	0.764 ± 0.066	0.842 ± 0.054	0.936 ± 0.081	1.05 ± 0.05	1.33 ± 0.081	1.49 ± 0.14	1 (active)
CCOc1ccc(-c2ccc(=O)n(CCNS(=O)(=O)CCc3ccccc3)n2)cc1	1.08 ± 0.081	1.22 ± 0.13	1.06 ± 0.083	1.2 ± 0.078	0.984 ± 0.07	1.3 ± 0.27	0.995 (active)
CC(C)C(C(=O)Nc1ccc(F)cc1)N1C(=O)c2ccccc2C1=O (centres undefined)	0.911 ± 0.079	1.06 ± 0.086	0.935 ± 0.077	0.957 ± 0.033	1.09 ± 0.15	0.943 ± 0.058	1.02 (active)
c1ccc(CSc2nnc(-c3ccncc3)[nH]2)cc1	1.08 ± 0.085	0.945 ± 0.097	1.04 ± 0.028	0.582 ± 0.033	0.888 ± 0.043	0.872 ± 0.09	0.996 (active)
Cc1cccc(CS(=O)(=O)N2CCC(S(=O)(=O)c3nccn3C)CC2)c1	1.04 ± 0.078	1.02 ± 0.082	0.983 ± 0.038	1.04 ± 0.088	0.979 ± 0.089	1.05 ± 0.12	0.998 (active)
COc1ccc(C=NNC(=O)CSc2nnc(-c3ccccc3)n2-c2ccccc2)cc1OC	1.14 ± 0.091	1.14 ± 0.074	1.09 ± 0.045	0.845 ± 0.059	0.958 ± 0.056	1 ± 0.076	0.996 (active)
O=C(Nc1ccc([N+](=O)[O-])cc1)c1cc(Cl)ccc1O	1.14 ± 0.18	1.02 ± 0.088	0.841 ± 0.081	0.905 ± 0.033	1.17 ± 0.11	1.28 ± 0.17	0.991 (active)
COc1ccc(-c2ccc(OCCNC(=O)Cc3ccc(Br)cc3)nn2)cc1	0.959 ± 0.049	1.08 ± 0.084	0.908 ± 0.055	1.02 ± 0.085	1.09 ± 0.2	1.07 ± 0.31	1 (active)
COc1cc(C=NNc2ccc(C(=O)O)cc2)cc(Br)c1O	1.16 ± 0.13	0.97 ± 0.062	1.09 ± 0.1	0.198 ± 0.006	0.241 ± 0.061	0.223 ± 0.035	1 (active)
CN(C)CCOC(C)(c1ccccc1)c1ccccn1.O=C(O)CCC(=O)O (centres undefined)	0.876 ± 0.12	1.25 ± 0.39	0.954 ± 0.067	0.862 ± 0.029	1.41 ± 0.33	1.16 ± 0.15	1 (active)
CCOc1ccc2nc(S(N)(=O)=O)sc2c1	0.804 ± 0.2	1.02 ± 0.051	0.985 ± 0.067	0.855 ± 0.029	0.897 ± 0.11	0.953 ± 0.2	1.01 (active)
CCOC(=O)C(CCc1ccccc1)NC(C)C(=O)N1Cc2ccccc2CC1C(=O)O.Cl (centres undefined)	1.27 ± 0.31	1.05 ± 0.057	0.977 ± 0.072	0.955 ± 0.046	1.22 ± 0.14	1.3 ± 0.13	0.997 (active)
Cc1cccc(C)c1N(CC(=O)Nc1ccc(-c2ncon2)cc1)C(=O)C1CCS(=O)(=O)CC1	1.06 ± 0.083	0.939 ± 0.075	1.05 ± 0.024	0.976 ± 0.098	0.997 ± 0.13	0.982 ± 0.086	0.999 (active)
CCOC(=O)N1CCN(C(=O)C2CCN(Cc3ccc(C)o3)CC2)CC1	0.941 ± 0.15	1.04 ± 0.089	0.98 ± 0.08	1.02 ± 0.051	1.26 ± 0.3	1.41 ± 0.3	0.991 (active)
CC1=C(C(=O)Nc2ccc(C)cn2)C(c2ccccc2Cl)C2=C(CCCC2=O)N1 (centres undefined)	1.01 ± 0.12	0.983 ± 0.062	0.847 ± 0.053	1.02 ± 0.034	1.43 ± 0.12	1.1 ± 0.08	1.01 (active)
N=C(N)c1ccc(OCCCCCOc2ccc(C(=N)N)cc2)cc1.O=S(=O)(O)CCO.O=S(=O)(O)CCO	0.243 ± 0.017	0.46 ± 0.037	0.492 ± 0.027	0.715 ± 0.079	1.18 ± 0.2	0.788 ± 0.16	0.305 (inactive)
COc1ccc(Br)c(C(=O)N2CCCC2CS(=O)(=O)c2ccccc2)c1 (centres undefined)	0.982 ± 0.12	1.08 ± 0.085	0.957 ± 0.075	0.988 ± 0.051	0.984 ± 0.098	0.876 ± 0.11	1 (active)
CC(C)Oc1ccc(C(=O)N2CCC(c3ccccc3)S(=O)(=O)CC2)cn1 (centres undefined)	1.06 ± 0.08	0.861 ± 0.13	0.998 ± 0.052	0.921 ± 0.054	1.03 ± 0.049	0.968 ± 0.13	0.989 (active)
CC(C)CN(C[C@@H](O)[C@H](Cc1ccccc1)NC(=O)O[C@H]1CCOC1)S(=O)(=O)c1ccc(N)cc1	1.51 ± 0.36	1.4 ± 0.43	1.63 ± 0.097	0.918 ± 0.028	1.29 ± 0.33	1.22 ± 0.14	0.998 (active)
CN(C)C/C=C/C(=O)Nc1cc2c(Nc3ccc(F)c(Cl)c3)ncnc2cc1O[C@H]1CCOC1.O=C(O)/C=C\C(=O)O.O=C(O)/C=C\C(=O)O	0.365 ± 0.017	0.661 ± 0.089	0.613 ± 0.034	0.418 ± 0.026	0.795 ± 0.17	0.855 ± 0.3	0.999 (active)
